Some test systems named below: NCI-H23 lung; NCI-H226 lung; HOP-62 NSCLC; NCI-H460 lung; HOP-92 NSCLC; NCI-H522 lung; A549/ATCC NSCLC; COLO 205 colon; 786-0 renal.
What all share (assay): NCI-60 one-dose screen, 48 h (100 = growth as untreated, 0 = no growth, -100 = all killed)
What all share (conditions): 10 µM unless noted

Structures are written as SMILES. This is part of a sample that, as a whole, favours compounds with a hit. Of some 83,000 tested, about 20% had one in any assay.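 Assay: single dose, 48 h. Readout: percent growth (0 = no net growth; negative = cell death). Active: <10.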 A number with no mark means an inactive call. The source made the active and inactive calls.

In the case of `Cn1c2ccccc2c2c3[nH]c(=O)[nH]c(=O)c3c3c4ccccc4n(C)c3c21`, the growth in the assay with NCI-H23 lung is 43.3%; in the assay with NCI-H226 lung, 52.6%; in the assay on HOP-62 NSCLC, 38.1%; with NCI-H460 lung, 20.1%; with HOP-92 NSCLC it was -4.38% (active); with NCI-H522 lung, 20.4%. Also, the figures for the growth with A549/ATCC NSCLC and with COLO 205 colon were 24.3% and 53.8%, respectively.

With `COc1cc(NC(N)=NCC(C)(C)COc2ccc(C(F)(F)F)cc2)cnc1C#N`, the growth in the assay on NCI-H23 lung is 64.9%; with NCI-H226 lung, 68.7%; in the assay with HOP-62 NSCLC, 68.5%; in the assay on NCI-H460 lung, 58%; in the assay with HOP-92 NSCLC, -9.25% (active); in the assay on NCI-H522 lung, 57.6%. Moreover, the growth was 72.5% in the assay on A549/ATCC NSCLC and 61.4% in the assay with 786-0 renal.

Regarding `N=c1c2ccccc2nc2n1CCCCC2`, the growth with NCI-H23 lung was 102%; in the assay with NCI-H226 lung it was 102%; with HOP-62 NSCLC, 105%; in the assay with NCI-H460 lung, 113%; in the assay with HOP-92 NSCLC, 133%; in the assay with NCI-H522 lung it was 116%. For the same molecule, the values for the growth in the assay on A549/ATCC NSCLC, in the assay with 786-0 renal and with COLO 205 colon were 101%, 119% and 104%, respectively.

Take `Cn1c2ccccc2c2c3c(c4c5ccccc5[nH]c4c21)C(=O)N(N)C3=O`: the growth with NCI-H23 lung was 46.1%; with NCI-H226 lung it was 53.4%; in the assay on HOP-62 NSCLC, 44.3%; in the assay with NCI-H460 lung, 17.5%; in the assay on HOP-92 NSCLC, 80%; in the assay on NCI-H522 lung, 50.2%. The growth in the assay on A549/ATCC NSCLC was 66.4%; in the assay with COLO 205 colon, 56.8%.

With `O=c1c2c3c(sc2n2c(CCl)nnc2n1Cc1ccccc1)CCCC3`, the growth with NCI-H23 lung was -42.1% (active); in the assay on NCI-H226 lung it was -60.9% (active); with HOP-62 NSCLC, 54.7%; in the assay on HOP-92 NSCLC, -81.7% (active); in the assay with NCI-H522 lung, -57.1% (active); in the assay on A549/ATCC NSCLC it was 28.5%. Further, the growth with 786-0 renal is -18% (active); in the assay on COLO 205 colon, -39.1% (active).

For `CNc1nc(C)c(-c2nc(Nc3cccc(S(N)(=O)=O)c3)ncc2F)s1`, the growth with NCI-H23 lung is -18.8% (active); with NCI-H226 lung it was 7.23% (active); with HOP-62 NSCLC it was 3.17% (active); in the assay with NCI-H460 lung, 4.4% (active); in the assay with HOP-92 NSCLC it was 38.2%; in the assay on NCI-H522 lung, -11.7% (active). The figures for the growth in the assay with A549/ATCC NSCLC, in the assay on 786-0 renal and with COLO 205 colon were 3.85% (active), 2.98% (active) and -66.1% (active), respectively.

For `O=C1C[C@H](Sc2nc(-c3ccc(F)cc3)cc(C(F)(F)F)n2)[C@H]2CO[C@@H]1O2`, the growth with NCI-H23 lung is 99.2%; in the assay with NCI-H226 lung, 103%; with HOP-62 NSCLC it was 104%; in the assay with NCI-H460 lung it was 106%; in the assay with HOP-92 NSCLC, 105%; in the assay on NCI-H522 lung, -62.1% (active). The values for the growth in the assay with A549/ATCC NSCLC and in the assay with COLO 205 colon were 102% and 75.8%, respectively.

Take `O=C1CCc2c(sc3[nH]c(=S)n(Cc4ccccc4)c(=O)c23)C1`: the growth was 0.541% (active) with NCI-H23 lung; 51.2% in the assay on NCI-H226 lung; 10.2% in the assay with HOP-62 NSCLC; 3.94% (active) with NCI-H460 lung; -19.5% (active) with HOP-92 NSCLC; 2.03% (active) in the assay on NCI-H522 lung. The growth in the assay with A549/ATCC NSCLC is 13.9%; in the assay on 786-0 renal, 30.9%; in the assay with COLO 205 colon, 32.3%.

Consider `COc1ccc(/C=N\NC(=O)c2ccncc2)cc1O`, for which the growth in the assay with NCI-H23 lung was 93.8%; in the assay with NCI-H226 lung, 92.6%; with HOP-62 NSCLC it was 93%; in the assay with NCI-H460 lung, 109%; with HOP-92 NSCLC, 92.9%; with NCI-H522 lung it was 81.4%. The growth was 93.7% in the assay on A549/ATCC NSCLC, 93.7% in the assay on 786-0 renal and 110% in the assay on COLO 205 colon.

Regarding `COc1ccc(C2Nc3ccccc3-n3cccc32)cc1` (stereo unspecified), the growth with NCI-H23 lung was 80.4%; in the assay on NCI-H226 lung it was 96.7%; in the assay with HOP-62 NSCLC, 104%; in the assay on NCI-H460 lung it was 102%; in the assay on HOP-92 NSCLC, 74.2%; with NCI-H522 lung, 95.7%. Also, the growth in the assay on A549/ATCC NSCLC is 104%; with 786-0 renal, 111%; in the assay with COLO 205 colon, 126%.

With `Brc1cccc(-c2cc(-c3ccc4c(c3)OCCO4)[nH]n2)c1`, the growth in the assay on NCI-H23 lung is 42.5% [25 µM]; in the assay with NCI-H226 lung, 25.2% [25 µM]; in the assay on HOP-62 NSCLC, 20.4% [25 µM]; with NCI-H460 lung, 10.3% [25 µM]; in the assay on HOP-92 NSCLC, 62.8% [25 µM]; with NCI-H522 lung, -5.75% [25 µM] (active). The growth with A549/ATCC NSCLC was 25.7% [25 µM]; in the assay with 786-0 renal, 40.8% [25 µM]; in the assay on COLO 205 colon, -24.5% [25 µM] (active).

In the case of `NS(=O)(=O)c1ccc(Nc2nc3n[nH]c(Nc4ccccc4)c3c(=O)[nH]2)cc1`, the growth in the assay on NCI-H23 lung is 94.9%; in the assay on NCI-H226 lung, 92.5%; with HOP-62 NSCLC it was 90.8%; in the assay with NCI-H460 lung, 103%; with HOP-92 NSCLC, 102%; with NCI-H522 lung, 90.4%. The growth was 103% with A549/ATCC NSCLC, 101% in the assay with 786-0 renal and 96.6% with COLO 205 colon.

As to `COc1cc(-c2nc3ccccc3s2)ccc1NC(=O)COc1ccc(Cl)cc1`, the growth in the assay with NCI-H23 lung was 38.3%; in the assay with NCI-H226 lung it was 60%; in the assay on HOP-62 NSCLC, 29.1%; in the assay on NCI-H460 lung, 13.4%; with HOP-92 NSCLC it was 8.1% (active); with NCI-H522 lung, 38.6%. In addition, the growth in the assay with A549/ATCC NSCLC was 49.2%; in the assay on 786-0 renal it was 16.8%; in the assay on COLO 205 colon, 52.8%.

`COCCCNc1nc(NC(=O)c2ccc(F)cc2C)cc(-c2cccnc2)n1`: the growth in the assay on NCI-H23 lung was 107%; with NCI-H226 lung, 89.1%; with HOP-62 NSCLC, 99.4%; in the assay on NCI-H460 lung, 102%; in the assay with HOP-92 NSCLC, 67%; in the assay on NCI-H522 lung, 78.6%. Further, the growth in the assay with A549/ATCC NSCLC is 79.8%; with 786-0 renal, 98.4%; in the assay with COLO 205 colon, 111%.

`CCOC(=S)SCc1ccc(Cl)cc1`: the growth was 111% in the assay on NCI-H23 lung; 101% with NCI-H226 lung; 101% in the assay on HOP-62 NSCLC; 110% in the assay with NCI-H460 lung; 49.3% in the assay with HOP-92 NSCLC; 87.2% in the assay on NCI-H522 lung. Also, the growth with A549/ATCC NSCLC is 80.4%; in the assay on 786-0 renal, 98%; in the assay on COLO 205 colon, 145%.

As for `O=C1Nc2c(ccc(Cl)c2Cl)/C1=C/c1cc(Br)c(O)c(Br)c1`, the growth with NCI-H23 lung is 73.9%; in the assay on NCI-H226 lung, 78.5%; with HOP-62 NSCLC, 79.1%; with NCI-H460 lung, 46.1%; in the assay with HOP-92 NSCLC, 67.1%; with NCI-H522 lung it was 9.37% (active). Further, the growth with A549/ATCC NSCLC was 51.4%; with 786-0 renal, 74.6%; in the assay with COLO 205 colon, 79.2%.

For the molecule `O=C1c2cc3c(cc2-c2c1c1cc(Cl)c(Cl)cc1c(=O)n2C[C@H](O)CO)OCO3`, the growth in the assay on NCI-H23 lung is -55.7% (active); in the assay on NCI-H226 lung, -62% (active); with HOP-62 NSCLC it was -54.3% (active); in the assay on NCI-H460 lung, -0.391% (active); with HOP-92 NSCLC, -31.9% (active); in the assay on NCI-H522 lung, -29% (active). Besides, the growth is -44.3% (active) in the assay with 786-0 renal and -39.4% (active) in the assay with COLO 205 colon.

Consider `COc1cc(C(=O)/C=C/c2c(C)n([O-])c3ccc(C)cc3[n+]2=O)cc(OC)c1OC`, for which the growth in the assay with NCI-H23 lung is 42.2%; with NCI-H226 lung it was 72.7%; in the assay on HOP-62 NSCLC, 102%; with NCI-H460 lung, 88.4%; in the assay with HOP-92 NSCLC it was 64.5%; in the assay on NCI-H522 lung, -81.8% (active). In addition, the growth in the assay on A549/ATCC NSCLC was 85.8%; in the assay with 786-0 renal, 74%; in the assay on COLO 205 colon, -36.6% (active).

For the origin of these results see PubChem BioAssay (NCI).
